The values below come from PubChem BioAssay.

A short description of assay [1]: potentiators of IFN-gamma STAT1 reporter activity – cell-based, HTS, luciferase reporter, confirmation (AID 1262;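 active means activation above a set limit carried over from the earlier primary STAT1 screen, cut at about 140% in these data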;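 further: simple ratio to median IFN-gamma plus DMSO wells so 0% means no light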). The conditions noted are these: NIH 3T3 STAT1-luciferase reporter, IFN-gamma potentiation, luminescence; at 5.7 µM; active compounds read high; 100% = IFN-gamma EC80 alone, no compound. On the technique in general: A reporter such as luciferase makes a cellular process visible.

Assay [2] can be described thus: enhancement of NF-kB transcriptional signalling – cell-based, HEK293T, luciferase luminescence, TNF-alpha, counter-screen for STAT1 activator project (AID 1306).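 Further: TNF-alpha given at a submaximal dose yielding about 80% of full reporter signal; values are well signal over median control so 100% means no change and 0% no light.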 The conditions noted are these: HEK293T NF-kB luciferase reporter, TNF-alpha stimulated, at 5.7 µM, active compounds read high, 100% = TNF-alpha with vehicle only. Background: A counterscreen serves to expose hits that act by an unwanted route or on another target.

Assay [3] concerns the target Signal transducer and activator of transcription 3 (Homo sapiens) (UniProt P40763). Briefly: enhancers of IL-6 STAT3 transcription – U3A cells, luciferase, luminescence, counter-screen for STAT1 activator project, confirmation (AID 1316;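 active means activation above the solvent-only control well mean plus 3 SD, set per plate batch, cut at about 110% in these data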;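 further: 0% = no luminescence and 100% = median IL-6 plus DMSO wells; higher means more STAT3 reporter activation so hits are non-selective activators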). The conditions noted are these: U3A cells STAT3-luciferase reporter, IL-6, luminescence; at 5.7 µM; active compounds read high; 100 = IL-6 alone, no compound effect; cells lack STAT1.

In assay [4] the target is Oxysterols receptor LXR-beta (Homo sapiens) (UniProt P55055). Briefly: nonspecific reporter activation via LXR – cell-based, luminescence, HEK293, H. contortus campaign, counter-screen for hcDAF-12 agonist project, confirmation (AID 743027;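 active means mean percent activation of the reporter above a cutoff set as the average over tested compounds plus their standard deviation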). Particulars: HEK293 Gal4-LXR tk-luc reporter, 24 h, at 6.8 µM, active compounds read high, normalized: DMSO 0%, positive control 100%.
Sequence of Oxysterols receptor LXR-beta (Homo sapiens) (P55055 whole entry, looked up, the tested form may be a part): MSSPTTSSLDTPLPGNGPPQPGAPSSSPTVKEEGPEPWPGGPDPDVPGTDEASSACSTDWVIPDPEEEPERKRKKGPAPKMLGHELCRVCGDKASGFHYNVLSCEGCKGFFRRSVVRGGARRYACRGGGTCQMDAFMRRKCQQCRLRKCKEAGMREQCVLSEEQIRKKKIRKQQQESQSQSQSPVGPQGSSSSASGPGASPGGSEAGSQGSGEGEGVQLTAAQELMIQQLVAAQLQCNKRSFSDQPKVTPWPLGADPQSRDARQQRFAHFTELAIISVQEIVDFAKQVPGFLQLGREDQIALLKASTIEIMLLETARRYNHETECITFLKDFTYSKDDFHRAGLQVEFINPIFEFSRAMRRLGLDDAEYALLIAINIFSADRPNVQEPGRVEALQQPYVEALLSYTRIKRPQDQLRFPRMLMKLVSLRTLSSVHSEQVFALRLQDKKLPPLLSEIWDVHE
Assay [5] deals with Nuclear hormone receptor DAF-12 (Haemonchus contortus). Briefly: hcDAF-12 luciferase reporter activation, retest – cell-based, luminescence, HEK293, lit1-tk-luc, triplicate, confirmation (AID 743032;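 active means mean activation across triplicate tests above the threshold derived from the earlier primary screen, cut at about 5.5% in these data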;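 further: 0% = DMSO only wells and 100% = 3 µM Δ7-dafachronic acid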). Particulars: HEK293 hcDAF-12 lit1-tk-luc reporter, at 6.8 µM, active compounds read high, % of Δ7-dafachronic acid response.
Assay [6] concerns DAF-12 nuclear receptor (Heterodera glycines), GAL4-LBD fusion. The experiment in a line: hgDAF-12 GAL4 fusion reporter activation, retest – cell-based, luminescence, HEK293, GAL4-LBD fusion, confirmation (AID 743050;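 active means mean activation over triplicate wells above the hit cutoff derived from the earlier primary screen, cut at about 11% in these data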;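 further: 0% = DMSO low control and 100% = 2 mM sodium butyrate high control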). The conditions noted are these: HEK293 GAL4-hgDAF12 luciferase reporter, agonist mode; at 6.8 µM; active compounds read high; percent of butyrate response.
Assay [7] has as its target Oxysterols receptor LXR-beta (Homo sapiens) (UniProt P55055). The experiment in a line: nonspecific reporter activation via LXR – cell-based, luminescence, HEK293, H. glycines campaign, counter-screen for hgDAF-12 agonist project, confirmation (AID 743051;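 active means mean activation of the triplicate above a set limit carried over from the primary screen, none filed active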). The conditions noted are these: HEK293 Gal4-LXR luciferase reporter, 24 h; at 6.8 µM; active compounds read high.
Assay [8] has as its target Insulin-degrading enzyme (Homo sapiens) (UniProt P14735). Briefly: cellular IDE Abeta-cleavage inhibition – fluorescence polarization, HEK cells, FAbetaB substrate, confirmation (AID 435028;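 active means mean inhibition across triplicate wells above the cutoff set by the earlier primary insulin-degrading enzyme screen, cut at about 16% in these data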;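 further: 0% = DMSO wells and 100% = 60 µM reference IDE inhibitor Ii1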). The conditions noted are these: at 5.59 µM, active compounds read high. On the technique in general: Polarisation of emitted light reports the rotation of a fluorescent probe.
A short description of assay [9]: HEK cell viability loss – luminescence, cytotoxicity control for IDE inhibitor project (AID 449730; in the data active means inhibition above about 22%;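 further: 0% = vehicle wells and 100% = reference cytotoxic drug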). Particulars: HEK293 cytotoxicity, ATP luminescence; at 5.59 µM; active compounds read high.
Assay [10] is described as follows: suppression of KLF5 promoter-driven luciferase – DLD-1 cells, luminescence, confirmation (AID 1834;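 active means inhibition above a set limit taken from the earlier primary screen, cut at about 63% in these data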;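 further: 0% = DMSO wells and 100% = LY294002 at 200 µM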). Particulars: DLD-1 KLF5 promoter firefly luciferase reporter, at 4 µM, active compounds read high.
The nature of assay [11]: IEC-6 intestinal cell killing – luminescence, triplicate, cytotoxicity control for KLF5 inhibitor project (AID 1905; in the data active means inhibition above about 23%;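 further: cells exposed to compounds for 48 hours before viability read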). The conditions noted are these: IEC-6 rat intestinal cells, viability luminescence; at 4 µM; active compounds read high.
Assay [12] is described as follows: blockers of IL-6 STAT3 signaling – U3A cells, luciferase, luminescence, confirmation (AID 1265;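 active means inhibition above the hit cutoff computed for the primary STAT3 screen, cut at about 44% in these data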;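 further: 0% = IL-6 plus DMSO and 100% = IL-6 plus nifuroxazide control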). Particulars: IL-6 STAT3 luciferase reporter, at 5.7 µM, active compounds read high, cell line lacks STAT1.
A short description of assay [13]: inhibition of TNF-alpha-driven NF-kB transcription – cell-based, HEK293T, luciferase, TNF-alpha stimulus, counter-screen for STAT3 inhibitor project, confirmation (AID 1308;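 active means inhibition above the mean of solvent-only control wells plus 3 SD, cutoff set per campaign, cut at about 13% in these data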;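 further: 0% = TNF-alpha with DMSO and 100% = TNF-alpha with MG high control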). Particulars: HEK293T NF-kB luciferase reporter, TNF-alpha induced; at 5.7 µM; active compounds read high.
A short description of assay [14]: inhibition of STAT1-driven transcription – cell-based, NIH 3T3, luciferase luminescence, IFN-gamma, counter-screen for STAT3 inhibitor project, confirmation (AID 1317;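 active means inhibition above the mean plus 3 SD of solvent-only control wells, limit set per screening run, cut at about 16% in these data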;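 further: 0% = DMSO with IFN-gamma and 100% = nifuroxazide control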). The conditions noted are these: NIH 3T3 STAT1-luciferase reporter, IFN-gamma induced, at 5.7 µM, active compounds read high.
The target in assay [15] is Nuclear receptor coactivator 3 (Homo sapiens) (UniProt Q9Y6Q9). Briefly: NCOA3 GAL4-fusion reporter inhibition – cell-based, luminescence, quadruplicate, confirmation (AID 588792;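 active means mean inhibition over 43.08%, the solvent-only control mean plus 3 SD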;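 further: 0% = DMSO treated cells and 100% = gossypol at 36 µM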). The conditions noted are these: HEK293 GAL4-SRC3 luciferase reporter, at 3.6 µM, active compounds read high.
Sequence of Nuclear receptor coactivator 3 (Homo sapiens) (Q9Y6Q9 whole entry, looked up, the tested form may be a part): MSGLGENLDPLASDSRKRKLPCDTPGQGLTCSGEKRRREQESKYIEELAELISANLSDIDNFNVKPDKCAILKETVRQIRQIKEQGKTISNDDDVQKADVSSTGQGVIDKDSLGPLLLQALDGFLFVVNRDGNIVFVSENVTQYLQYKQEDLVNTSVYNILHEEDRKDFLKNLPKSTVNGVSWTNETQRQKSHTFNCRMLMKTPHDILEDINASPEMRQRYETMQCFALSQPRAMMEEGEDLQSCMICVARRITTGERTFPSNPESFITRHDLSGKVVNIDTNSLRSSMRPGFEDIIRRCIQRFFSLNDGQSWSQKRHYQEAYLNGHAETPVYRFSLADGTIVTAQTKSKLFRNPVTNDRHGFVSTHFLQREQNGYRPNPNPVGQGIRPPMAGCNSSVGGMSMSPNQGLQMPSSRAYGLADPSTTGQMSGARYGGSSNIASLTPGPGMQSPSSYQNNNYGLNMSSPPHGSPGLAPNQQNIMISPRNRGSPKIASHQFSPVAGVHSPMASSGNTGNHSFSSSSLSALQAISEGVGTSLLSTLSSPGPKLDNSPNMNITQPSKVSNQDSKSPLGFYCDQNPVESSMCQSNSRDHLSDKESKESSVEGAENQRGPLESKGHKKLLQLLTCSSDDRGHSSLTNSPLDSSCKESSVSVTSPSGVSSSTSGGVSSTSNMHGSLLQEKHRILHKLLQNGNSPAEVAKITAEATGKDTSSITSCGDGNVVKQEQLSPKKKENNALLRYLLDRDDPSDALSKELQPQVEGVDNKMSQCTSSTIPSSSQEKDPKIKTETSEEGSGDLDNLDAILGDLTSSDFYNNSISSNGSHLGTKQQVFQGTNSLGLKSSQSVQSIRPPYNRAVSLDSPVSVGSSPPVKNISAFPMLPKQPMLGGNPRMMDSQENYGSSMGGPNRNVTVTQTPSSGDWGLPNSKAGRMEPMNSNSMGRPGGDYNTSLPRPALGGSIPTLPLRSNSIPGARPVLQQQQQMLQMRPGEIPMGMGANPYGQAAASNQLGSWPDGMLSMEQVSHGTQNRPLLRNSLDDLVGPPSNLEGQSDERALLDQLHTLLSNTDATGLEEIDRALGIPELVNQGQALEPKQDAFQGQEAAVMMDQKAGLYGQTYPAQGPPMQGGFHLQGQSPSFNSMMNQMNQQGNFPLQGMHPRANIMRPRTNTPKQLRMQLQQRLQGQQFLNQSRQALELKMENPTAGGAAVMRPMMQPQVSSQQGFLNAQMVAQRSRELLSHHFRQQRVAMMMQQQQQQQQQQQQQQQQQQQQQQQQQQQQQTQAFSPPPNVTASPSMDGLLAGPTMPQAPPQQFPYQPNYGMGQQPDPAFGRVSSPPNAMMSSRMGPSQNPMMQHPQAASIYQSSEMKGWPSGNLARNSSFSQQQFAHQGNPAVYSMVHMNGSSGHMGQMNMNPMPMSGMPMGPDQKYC
Assay [16] has as its system transactivating tegument protein VP16 (Human herpesvirus 1), Gal4-VP16 luciferase reporter. The experiment in a line: repression of VP16-driven luciferase reporter – cell-based, luminescence, high throughput, counter-screen for SRC3 inhibitor project (AID 588794; in the data active means inhibition above about 30%). The conditions noted are these: mammalian cells, at 3.6 µM, active compounds read high.
Assay [17] addresses Photoreceptor-specific nuclear receptor (Homo sapiens) (UniProt Q9Y5X4). The experiment in a line: retest of NR2E3-NCOR disrupting agonists – cell-based, luminescence, CHO-S two-hybrid, confirmation (AID 624378;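 active means average inhibition above a cutoff equal to the mean inhibition of all tested compounds plus one SD, cut at about 70% in these data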;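 further: 0% = DMSO in NR2E3 cells and 100% = DMSO in cells lacking NR2E3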). The conditions noted are these: CHO-S mammalian two-hybrid NR2E3-NCOR, luciferase luminescence; at 3.98 µM; active compounds read high.
Assay [18] is described as follows: nonselective effects on VP16 transactivation – cell-based, luminescence, CHO-S, high throughput, counter-screen for NR2E3 agonist project, confirmation (AID 624379;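 active means mean inhibition above a cutoff equal to the average over all tested compounds plus one standard deviation, cut at about 70% in these data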;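 further: luciferase from a UAS reporter driven by GAL4-VP16 transactivation; 0% = DMSO with VP16-transfected cells and 100% = DMSO with cells lacking VP16; higher means less reporter light so more repression of VP16 activity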). The conditions noted are these: CHO-S GAL4-VP16 luciferase reporter, at 3.98 µM, active compounds read high.
A short description of assay [19]: StAR promoter reporter inhibitors, counter-screen for LRH-1 inverse agonist project, cell-based, luminescence, high throughput (AID 651611; in the data active means inhibition above about 28%). Particulars: StAR promoter luciferase reporter counterscreen, at 3.6 µM, active compounds read high.
In assay [20] the target is Nuclear receptor subfamily 5 group A member 2 (Homo sapiens) (UniProt O00482). Briefly: NR5A2 activity suppression in reporter cells – cell-based, luminescence, confirmation (AID 651613; in the data active means inhibition above about 42%;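 further: HEK293T cells co-transfected with LRH-1 and StAR promoter luciferase reporter; 0% = vehicle wells and 100% = parental cells lacking receptor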). Particulars: cell-based LRH-1 luciferase reporter, inverse agonism; at 3.6 µM; active compounds read high.
Sequence of Nuclear receptor subfamily 5 group A member 2 (Homo sapiens) (O00482 whole entry, looked up): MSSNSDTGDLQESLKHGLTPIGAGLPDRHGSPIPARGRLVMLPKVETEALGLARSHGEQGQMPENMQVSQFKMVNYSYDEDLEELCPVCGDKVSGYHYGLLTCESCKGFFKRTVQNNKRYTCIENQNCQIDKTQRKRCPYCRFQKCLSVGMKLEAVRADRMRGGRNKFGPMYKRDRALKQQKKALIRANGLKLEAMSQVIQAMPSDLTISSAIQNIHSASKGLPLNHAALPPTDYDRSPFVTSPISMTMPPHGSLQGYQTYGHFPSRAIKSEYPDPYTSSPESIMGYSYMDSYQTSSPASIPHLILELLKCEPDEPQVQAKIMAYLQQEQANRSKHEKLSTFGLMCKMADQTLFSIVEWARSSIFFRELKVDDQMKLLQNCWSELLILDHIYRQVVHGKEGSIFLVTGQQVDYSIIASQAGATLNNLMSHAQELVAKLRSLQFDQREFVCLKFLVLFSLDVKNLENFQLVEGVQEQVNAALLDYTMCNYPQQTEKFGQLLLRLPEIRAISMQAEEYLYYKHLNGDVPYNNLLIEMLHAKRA
Assay [21] deals with Steroidogenic factor 1 (Homo sapiens) (UniProt Q13285). The experiment in a line: inverse agonism at SF1 nuclear receptor – cell-based, luminescence, high throughput, counter-screen for LRH-1 inverse agonist project (AID 651614; in the data active means inhibition above about 44%;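 further: cells cotransfected with StAR promoter reporter and SF1 expression vector; 0% = vehicle on cells with receptor and 100% = vehicle on cells lacking receptor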). Particulars: cell-based SF1 luciferase reporter, at 3.6 µM, active compounds read high.
Sequence of Steroidogenic factor 1 (Homo sapiens) (Q13285 whole entry, looked up, the tested form may be a part): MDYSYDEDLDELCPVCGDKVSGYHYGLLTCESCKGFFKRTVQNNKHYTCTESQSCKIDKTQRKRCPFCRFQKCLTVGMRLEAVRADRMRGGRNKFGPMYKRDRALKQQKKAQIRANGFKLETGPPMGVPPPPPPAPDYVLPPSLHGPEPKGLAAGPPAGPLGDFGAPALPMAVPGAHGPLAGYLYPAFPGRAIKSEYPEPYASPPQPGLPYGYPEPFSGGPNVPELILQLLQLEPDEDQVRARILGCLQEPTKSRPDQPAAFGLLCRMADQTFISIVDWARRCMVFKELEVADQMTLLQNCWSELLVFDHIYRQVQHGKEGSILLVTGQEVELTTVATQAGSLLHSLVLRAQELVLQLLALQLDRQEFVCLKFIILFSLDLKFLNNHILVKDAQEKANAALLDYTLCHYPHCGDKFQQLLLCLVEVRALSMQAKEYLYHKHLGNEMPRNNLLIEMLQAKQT
Assay [22] is described as follows: compounds suppressing VP16-driven luciferase signal – cell-based, luminescence, high throughput, counter-screen for LRH-1 inverse agonist project (AID 651615; in the data active means inhibition above about 33%). The conditions noted are these: Gal4-VP16 luciferase reporter cells, at 3.6 µM, active compounds read high.

Unmarked numbers belong to inactive results. The list shows a part of the results. Activity calls are given as the source filed them.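 How the source made its calls, unless noted: active means activation above the mean of solvent-only control wells plus 3 SD, set per campaign (cut at about 130% in these data); inactive means the rest.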

Sequence of Photoreceptor-specific nuclear receptor (Homo sapiens) (Q9Y5X4 whole entry, looked up): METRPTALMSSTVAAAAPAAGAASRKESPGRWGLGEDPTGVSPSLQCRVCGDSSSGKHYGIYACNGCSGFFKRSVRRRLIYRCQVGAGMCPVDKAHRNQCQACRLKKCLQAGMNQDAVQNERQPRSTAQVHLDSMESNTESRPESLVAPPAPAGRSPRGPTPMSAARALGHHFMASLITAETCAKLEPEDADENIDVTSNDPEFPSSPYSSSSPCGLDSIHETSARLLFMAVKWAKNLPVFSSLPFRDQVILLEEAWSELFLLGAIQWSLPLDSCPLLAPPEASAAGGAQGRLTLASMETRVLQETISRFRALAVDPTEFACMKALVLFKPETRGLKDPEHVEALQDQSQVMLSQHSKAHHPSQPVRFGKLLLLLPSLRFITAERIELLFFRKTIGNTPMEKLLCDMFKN
Sequence of Insulin-degrading enzyme (Homo sapiens) (P14735 whole entry, looked up): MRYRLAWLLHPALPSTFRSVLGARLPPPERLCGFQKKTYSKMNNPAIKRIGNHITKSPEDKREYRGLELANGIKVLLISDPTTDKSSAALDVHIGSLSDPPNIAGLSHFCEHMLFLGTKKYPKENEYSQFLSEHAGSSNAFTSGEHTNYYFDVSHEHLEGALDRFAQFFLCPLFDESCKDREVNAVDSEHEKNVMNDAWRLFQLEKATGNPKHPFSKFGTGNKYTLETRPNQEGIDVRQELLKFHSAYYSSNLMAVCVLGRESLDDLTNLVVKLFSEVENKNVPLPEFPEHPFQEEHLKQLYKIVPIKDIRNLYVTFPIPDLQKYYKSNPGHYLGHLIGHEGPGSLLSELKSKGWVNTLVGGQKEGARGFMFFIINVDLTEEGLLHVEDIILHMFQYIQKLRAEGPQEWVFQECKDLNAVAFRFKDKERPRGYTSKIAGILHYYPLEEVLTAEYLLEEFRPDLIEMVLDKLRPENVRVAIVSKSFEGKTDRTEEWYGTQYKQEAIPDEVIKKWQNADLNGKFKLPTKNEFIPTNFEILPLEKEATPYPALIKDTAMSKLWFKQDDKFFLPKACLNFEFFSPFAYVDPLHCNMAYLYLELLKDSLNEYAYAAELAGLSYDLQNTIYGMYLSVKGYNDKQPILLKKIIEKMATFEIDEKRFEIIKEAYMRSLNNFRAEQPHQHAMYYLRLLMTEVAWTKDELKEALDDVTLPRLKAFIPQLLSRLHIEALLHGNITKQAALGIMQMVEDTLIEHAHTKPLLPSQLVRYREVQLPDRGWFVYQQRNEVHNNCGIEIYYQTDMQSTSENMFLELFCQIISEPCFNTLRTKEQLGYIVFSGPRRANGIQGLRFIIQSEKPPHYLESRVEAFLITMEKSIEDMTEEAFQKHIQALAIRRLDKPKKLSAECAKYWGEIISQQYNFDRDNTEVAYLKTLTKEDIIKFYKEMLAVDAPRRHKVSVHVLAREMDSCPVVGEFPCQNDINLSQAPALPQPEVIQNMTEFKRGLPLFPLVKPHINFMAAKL

As to `Clc1ccc(Nc2nc(-c3cccs3)cs2)nc1`, the values for the activation (% of control) in assay [1], in assay [2] and in [3] were 289% (active), 149% (active) and 133% (active), respectively. Moreover, the activation is 2.13% in assay [4], 13.6% (active) in assay [5], 13.1% (active) in assay [6] and 0.65% in assay [7].
On to `CN1C(=O)/C(=C/C=C2\SCCN2C)OC1=S`, for which the results for the activation (% of control) in [1], in assay [2] and in [3] were 175% (active), 132% and 118% (active), respectively. In addition, the inhibition (commonly the relative decrease from the control value, in per cent) in [8] was 86.5% (active); in [9] it was 9.01%.
As for `Cc1cc(Cl)ccc1OCc1nc(-c2ccncc2)no1`, the activation (% of control) in assay [1] was 165% (active); in assay [2], 138% (active); in assay [3], 106%. In addition, the activation was 15.6% (active) in assay [6] and 0.57% in assay [7].
For `OCCCN1c2ccccc2Nc2nnc(-c3ccccc3)cc21`, the activation (% of control) was 177% (active) in assay [1], 132% in assay [2] and 102% in assay [3].
As for `COc1ccc(-c2csc(Cc3nc(O)cs3)n2)cc1`, the values for the activation (% of control) in assay [1], in assay [2] and in [3] were 265% (active), 150% (active) and 124% (active), respectively. Further, the activation in [4] was 1.22%; in assay [5], 7.02% (active).
In the case of `COc1ccc(-c2csc(-c3cccs3)n2)cc1OC`, the activation (% of control) is 179% (active) in [1], 136% (active) in assay [2] and 114% (active) in [3]. Besides, the values for the activation in assay [6] and in assay [7] were 9.44% and 0.79%, respectively.
Turning to `COc1ccc(CS(=O)/C(Cl)=C(/Cl)C(=O)Nc2ccc(OC)nc2)cc1` (centres undefined), the activation (% of control) is 335% (active) in assay [1], 67.4% in assay [2] and 105% in assay [3]. The inhibition in [10] is 97% (active); in assay [11] it was 63.7% (active).
In the case of `COc1ccc(C2Nc3ccccc3C(=O)N2c2ccc(Cl)cc2)cc1Cn1cc([N+](=O)[O-])cn1` (centres undefined), the activation (% of control) in [1] was 151% (active); in assay [2], 112%; in [3], 120% (active). The activation in [6] was 10.6% (active); in assay [7] it was 0.5%.
As for `CC(=O)Nc1cccc(-c2cnc3ccccc3n2)c1`, the activation (% of control) in assay [1] is 165% (active); in assay [2], 126%; in assay [3] it was 101%.
The matching figures for `Nc1ncc(-c2cc3ccccc3oc2=O)s1`: 184% (active), 124% and 110%.
Regarding `O=C(Nc1ccc2c(c1)CCC2)c1ccc(Br)s1`, the activation (% of control) in assay [1] was 236% (active); in assay [2] it was 137% (active); in assay [3], 114% (active). In addition, the activation is 2.03% in assay [4], 7.91% (active) in assay [5], 24.6% (active) in assay [6] and 1.14% in assay [7].
In the case of `c1cnc(Nc2nc(-c3ccc4ccccc4c3)cs2)nc1`, the results for the activation (% of control) in [1], in assay [2] and in assay [3] were 208% (active), 139% (active) and 105%, respectively.
The matching figures for `COc1ccc2nc(NC(=O)c3ccc(Br)s3)sc2c1`: 185% (active), 134% (active) and 99.8%.
`COc1cccc(/C=C/c2ccc3ccccc3n2)c1OC(C)=O`: the inhibition in assay [12] is 25.2%; in assay [13], 32.1% (active); in assay [14], -9.23%.
The matching figures for `Cc1ccc(-n2ncc3c(N4CCN(c5ccc(F)cc5)CC4)ncnc32)c(C)c1`: 46.6% (active), 22.4% (active) and 14.9%.
The matching figures for `O=C(Nc1cccnc1)c1noc2c1CCCCC2`: 16.7%, -24.9% and -46.6%.
The matching figures for `Cc1ccc2nc(-c3ccc(NC(=O)CN(C)S(=O)(=O)c4ccccc4)cc3)sc2c1`: 20.1%, -18.5% and -90.5%.
`CCN(CC)c1ccc(/C=N/Nc2nc(C)cc(=O)[nH]2)cc1`: the inhibition in assay [12] was 37.2%; in [13], -2%; in [14], -4.6%.
Consider `CC(=O)c1sc(N/N=C/c2ccc(C(C)C)cc2)nc1C`, for which the activation (% of control) in [1] was 187% (active); in [2] it was 133% (active); in assay [3], 110%. In addition, the activation in [6] is 11.8% (active); in assay [7], 0.5%.
The matching figures for `Cc1cccc(-n2c(O)c(C=Nc3ccccc3N)c(=O)[nH]c2=O)c1`: 127%, 118%, 103%, 8.36% and 0.33%.
Turning to `N#Cc1nc(COc2ccc(-c3ccccc3)cc2)oc1NCc1cccnc1`, the inhibition in [12] is 35.1%; in assay [13], 2.23%; in assay [14], 12.9%.
On to `CC(C)C[C@@H](N)c1nnc(SCC(=O)c2ccc(Cl)cc2)o1`, for which the figures for the inhibition in assay [12], in [13] and in assay [14] were 36.7%, 10.9% and 9.47%, respectively.
With `O=C(Nc1ccc2oc(-c3ccccc3F)nc2c1)c1ccco1`, the activation (% of control) in [1] is 204% (active); in assay [2], 137% (active); in assay [3], 104%. Further, the activation in assay [6] was 11.9% (active); in assay [7], 0.57%.
Take `COc1cc(N=Cc2c(O)[nH]c3ccccc23)cc(OC)c1OC`: the inhibition in assay [12] was 49.1% (active); in [13] it was 27% (active); in [14], -12%; in assay [10], 76.8% (active); in [11], 19.1%; in assay [15] it was 28.2%. Moreover, the inhibition is 1.5% in assay [16]; 73.8% (active) in assay [17]; 58.7% in assay [18]; 61.7% (active) in assay [19]; 54.4% (active) in [20]; 69.2% (active) in assay [21]. In addition, the inhibition in assay [22] was 25.2%.
For `CCCCCc1ccc(-c2ccc(C(=O)O)cc2)nc1`, the results for the inhibition in assay [12], in assay [13] and in [14] were 22.4%, -6.17% and -71.4%, respectively.
Regarding `CCc1ccc(NC2Nc3cc(C)nn3S2)cc1` (centres undefined), the activation (% of control) in assay [1] is 206% (active); in [2], 141% (active); in assay [3] it was 126% (active). Also, the activation in assay [6] was 18.8% (active); in [7], 0.76%.
As to `Cc1nn(-c2ccc([N+](=O)[O-])cc2)c(N)c1-c1ccccc1`, the activation (% of control) is 207% (active) in [1], 145% (active) in assay [2] and 126% (active) in assay [3]. Moreover, the activation is 16.4% (active) in assay [6] and 0.83% in [7].
Consider `C=CC[n+]1c(-c2ccc(C)cc2)csc1NNC(=O)Nc1ccccc1`, for which the inhibition in assay [12] was 51.1% (active); in assay [13], 18.4% (active); in assay [14], 16.9% (active).
